This is an account of results in PubChem BioAssay (NCATS).

Molecules are shown by their SMILES. Inconclusive results are not listed. Entries that show only a call come without a potency. The source made the active and inactive calls. The call rests on the fitted dose curve; in most records, active means well fitted cell-killing curve with a large enough effect; inconclusive means small, poorly fitted or top-dose-only effect; inactive means flat fitted curve, though single readings scatter. Non-standard residues stand in square brackets, D forms with d. Residues, ends and D or L forms follow the SMILES beside them. *: point of attachment. Nva = CCC[C@H](N)C(=O)O; Cbz = O=C(OCc1ccccc1)*
Potency means the concentration at half of the fitted maximal effect.

The test in a line: qHTS of pediatric cancer cell lines to identify multiple opportunities for drug repurposing: Primary screen for TC32 cells (AID 1347089). Further: nearly all actives have a fitted effect of over 60% in size. Particulars: TC32 Ewing sarcoma viability, CellTiter-Glo luminescence, 48 h; series mostly up to 45.8 µM. The method in brief:
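Luminescent CellTiter-Glo read-out of metabolically active TC32 cells after 48 h compound exposure. Primary: MIPE 11-point, 0.78 nM–46 µM; NPC 8-point, 0.59 nM–46 µM. Confirmatory: 11-point dilutions.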
For `CC(C)(O)Cn1c(NC(=O)c2ccc(-c3cn[nH]c3)s2)nc2cc(CN3CCOCC3)ccc21`, the Potency was 8.29 µM (active).
In the case of `Cn1cc(C[C@@H](N)C(=O)O)c2ccccc21` it was “inactive”.
Consider `O=C(O)[C@H](CC(=O)N1C[C@@H]2CCCC[C@H]2C1)Cc1ccccc1`, for which the Potency result is “inactive”.
In the case of `C[C@H](CCC(=O)O)[C@H]1CCC2C3C[C@H](O)[C@@H]4C[C@H](O)CC[C@]4(C)C3CC[C@@]21C` (stereo not given in full) it was “inactive”.
The value for `CCCCCCCN(CC)CCCC(O)c1ccc(NS(C)(=O)=O)cc1` (stereo not given) was “inactive”; that for `CCC[C@@H](C=O)NC(=O)[C@H](CC(C)C)NC(=O)[C@H](CC(C)C)NC(=O)OCc1ccccc1` (Cbz-Leu-Leu-[Nva]-aldehyde) was 3.7 µM (active).
The value for `CC(Oc1ccc(O)cc1)(P(=O)(O)O)P(=O)(O)O` was “inactive”; that for `N#Cc1cc(NC(=O)Nc2nnc(-c3ccncc3)s2)ccc1-c1cn[nH]c1` was “inactive”.
Regarding `COc1ccnc2[nH]cc(C(=O)C(=O)N3CCN(C(=O)c4ccccc4)C[C@@H]3C)c12`, the Potency entry was “inactive”.
Regarding `OCCNC1CCCc2c1[nH]c1ccc(-c3ccccc3)cc21` (stereo not given), the Potency entry was “inactive”.
Consider `COc1cc(C=CC(=O)CC(=O)C=Cc2ccc(O)c(OC)c2)ccc1O`, for which the Potency was 33.9 µM (active).
As to `CC(=O)NC(CS)C(=O)O` (stereo not given), the Potency result was “inactive”.
With `C[C@@H](Cc1cc2c(c(C(N)=O)c1)N(CCCO)CC2)NCCOc1ccccc1OCC(F)(F)F`, the Potency result was “inactive”.
With `COc1cc([C@@H]2c3cc4c(cc3[C@H](O)[C@H]3COC(=O)[C@@H]23)OCO4)cc(OC)c1OC`, the Potency is 0.739 µM (active).
For the compound `CC(C)N1[N]C(=C2C=c3cc(O)ccc3=N2)c2c(N)ncnc21`, the Potency is 2.94 µM (active).
